Screening results: PubChem, National Center for Advancing Translational Sciences (NCATS)
Shown are actives, neighbours in structure and some others; about 7.5% of the full set was active somewhere.
VACV Venus inh – inhibitors of vaccinia virus (Venus reporter) | Potency, µM (doses to about 36.5 µM), without a hit: top-dose activity change, negative = inhibition, most hits filed as inhibitors | 0.46% of 330,000 active | AID 720580 | Vaccinia virus Venus reporter expression, fluorescence; calls by dose curve; tested in A549 cells; note: potency is the fitted concentration of half-maximal effect; nearly all actives have a fitted effect of over 30% in size
HCMV inh – human cytomegalovirus inhibition; 4.5% of 410,000 active; AID 1259415; activity change, negative = inhibition, % at 57.5 µM; HFF cells, HCMV-luciferase reporter, 72 h; active compounds read low; in the data active = activity change below about -60%; inconclusive = no clear call, values can overlap the other calls; inactive = above about -39%
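Two-dose cell screen: HFF monolayers treated with compounds and infected with luciferase-expressing HCMV at 1 PFU/cell, 72 h at 37C, then lysed for luciferase measurement.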
FMDV antiviral – antivirals against foot and mouth disease virus; 1.2% of 410,000 active; FMDV antiviral cell-based qHTS; Potency, µM (top dose mostly 57.9 µM), for inactives: at the highest dose activity change, negative = inhibition, actives largely listed as inhibitors; calls by dose curve; tested in HEK293T cells; note: read-out not given here; potency is the fitted concentration of half-maximal effect; nearly all actives have a fitted effect of over 45% in size
HCV inh – inhibitors of hepatitis C virus infection; Huh7.5.1 HCVcc-Cre infection, luciferase reporter, 44 h; Potency, µM (doses to about 41.8 µM), without a hit: at the highest dose activity change, negative = inhibition, actives largely listed as inhibitors; 3.4% of 340,000 active; note: potency is the fitted concentration of half-maximal effect
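Antiviral activity was scored by luciferase reporter output from cells infected with HCVcc-Cre (~0.5 moi) in presence of compound, 44 h infection period, cells seeded 1,000/well 4 h prior.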
Vaccinia mCherry – vaccinia inhibition (mCherry reporter) | Vaccinia virus mCherry reporter infection, fluorescence | Potency, µM (series often up to 36.5 µM), without a hit: at the top dose activity change, negative = inhibition, usual class: inhibitors | 0.63% of 310,000 active; calls by dose curve; tested in A549 cells; note: potency is the fitted concentration of half-maximal effect; nearly all actives have a fitted effect of over 35% in size
Giardia FBPA inh – Giardia lamblia aldolase inhibition; 0.71% of 290,000 active; AID 2451; purified Giardia FBPA; A8B2U2; Potency, µM (doses to about 59.6 µM), without a hit: at the highest dose activity, negative = inhibition, usual class: inhibitors; note: potency is the fitted concentration of half-maximal effect; nearly all actives have a fitted effect of over 55% in size
Target sequence (A8B2U2 whole entry, looked up): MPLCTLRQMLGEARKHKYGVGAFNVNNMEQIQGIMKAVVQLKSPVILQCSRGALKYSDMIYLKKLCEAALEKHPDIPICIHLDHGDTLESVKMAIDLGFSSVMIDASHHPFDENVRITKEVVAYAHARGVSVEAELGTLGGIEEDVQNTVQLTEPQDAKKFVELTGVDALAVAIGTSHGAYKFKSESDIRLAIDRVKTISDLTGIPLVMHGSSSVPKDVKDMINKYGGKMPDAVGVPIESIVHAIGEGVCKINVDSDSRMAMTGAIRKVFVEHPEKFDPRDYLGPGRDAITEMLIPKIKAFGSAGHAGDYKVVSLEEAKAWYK
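40 nM FBPA preincubated 10 min at RT with compound (up to 57.5 uM final), then substrate plus GAPDH/TPI/NAD/arsenate coupling and diaphorase/resazurin added. Fluorescence read after 20 min at RT, 525/598 nm.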
* = called active by the depositor; i = inactive; ? = inconclusive; nt = no result given; [ ] = remark or other dose. Unless noted, calls come from the whole dose curve; as a rule, active = well fitted curve in the direction sought with a large enough effect; inconclusive = small, poorly fitted or top-dose-only effect, or another doubt; inactive = no such curve, though single readings can be large; an effect the other way counts as inactive or inconclusive. % is set by controls: 0 for no effect and ±100 for the full control effect.

SMILES | VACV Venus inh | HCMV inh | FMDV antiviral | HCV inh | Vaccinia mCherry | Giardia FBPA inh
Cc1ccccc1OCCc1c(C)[nH]c(=S)[nH]c1=O | -26% | -64* | ? | -25% | -27% | 2%
COc1cccc(CN(C)C(=O)c2cc(-c3ccc(OC)c(OC)c3)nc3ccccc23)c1 | -19% | 18 | -27% | ? | 0% | nt
CCC(C)NC(=O)Cn1c(=O)n(Cc2ccc(C(=O)NCc3ccc(C)cc3)cc2)c(=O)c2ccccc21 (stereo not given) | -10% | -79* | 0% | nt | -7% | nt
N/C(=N\OC(=O)N1CCOCC1)c1ccc(Cl)cc1 | -13% | -31 | 16% | 2% | -14% | -2%
O=C(Nc1ccc(Oc2ccccc2)nc1)C1CCN(Cc2cccc(F)c2)CC1 | -28% | -69* | ? | nt | -20% | -5%
O=C(C1COc2ccccc2O1)N1CCN(c2nc3c(F)cc(F)cc3s2)CC1 (stereo not given) | -12% | 33 | -11% | 1% | i | nt
Oc1c(C(c2ccccn2)N2CCCCC2)cc(Cl)c2cccnc12 (stereo not given) | 3%[7.34 µM] | 44 | -28% | 10µM* | ? | -17%
CCCCn1cc(S(=O)(=O)c2ccc(CC)cc2)c(=O)c2cc(F)c(N3CCCC(C)C3)cc21 (stereo not given) | -18% | 0 | -2% | nt | -7% | nt
COc1cc2c(cc1OC)C(c1ccc(F)cc1)N(c1ccc(F)cc1)C(=O)C2 (stereo not given) | 4% | 14 | -27% | nt | 6% | nt
Cc1ccc(C(=O)N/N=C/c2ccc([N+](=O)[O-])s2)cc1 | ? | -24 | 2.8µM* | 2.8µM* | -12%[1.46 µM] | nt
CC(=O)Nc1ccc(NC(=O)C(C)OC(=O)CCSc2ccccc2Cl)cc1 (stereo not given) | nt | -26 | -6% | 11% | nt | nt
CC1CCN(S(=O)(=O)N2CCCC(C(=O)NCc3ccc(F)cc3)C2)CC1 (stereo not given) | -4% | -23 | -18% | 6% | ? | nt
COc1ccc(S(N)(=O)=O)cc1C(N)=O | nt | 8 | ? | -3% | nt | 7%
CCC1CCCCN1C(=O)CSc1nc(N)cc(N)n1 (stereo not given) | nt | -65* | -4% | 2% | nt | -2%
O=[N+]([O-])c1ccc(Cl)c(S(=O)(=O)/N=C(/Sc2ccc(Br)cc2)c2ccccc2)c1 | -14% | nt | nt | nt | 27% | nt
CC(=O)NCCOC(=O)Nc1sc(=S)n(C)c1C | nt | 50 | 13% | 24% | nt | -7%
CC(=O)N1CCN(C(c2ccccc2)c2nnnn2C(C)(C)C)CC1 (stereo not given) | 8% | -7 | -15% | nt | -1% | nt
Cc1ccc(CNC(=O)c2cc3c(=O)n4ccccc4nc3n(Cc3ccco3)c2=N)cc1 | -4% | -26 | ? | ? | -16% | 5%
COc1cc(/C=N/NC(=O)c2ccncc2)ccc1Oc1ccc([N+](=O)[O-])cn1 | 4% | ? | 0% | 2% | -4% | -1%
Cn1c(=N)n(CC(=O)c2ccc(F)cc2)c2ccccc21 | -13% | ? | -24% | ? | -18% | 12%
O=C(CCc1nnc2n(Cc3ccc(Cl)cc3)c(=O)c3ccccc3n12)NCCN1CCCC1 | ? | -14 | 5% | 3.5µM* | -8% | -18%
CCCC(=O)NC(=S)Nc1ccc(Cl)cn1 | nt | -69* | 65% | 0% | nt | -5%
O=c1[nH]c(=S)c2[nH]cnc2[nH]1 | -3% | nt | nt | nt | 38% | nt
CCOC(=O)c1ccc(N2C(=O)c3n[nH]c(-c4ccco4)c3C2c2ccc(F)cc2)cc1 (stereo not given) | -12% | -89* | ? | nt | -25% | nt
O=C(O)CCn1c(-c2ccccn2)nc2ccccc21 | -9% | 80 | 4% | 7% | i | -4%
SMILES | VACV Venus inh | HCMV inh | FMDV antiviral | HCV inh | Vaccinia mCherry | Giardia FBPA inh
Cc1cc(C)n2c(Nc3c(C)cccc3C)c(-c3ccccn3)nc2n1 | 5% | -69* | ? | nt | ? | nt
CCN(CC(=O)Nc1ccccc1SC)Cc1nc2ccccc2c(=O)[nH]1 | -3% | 19 | -24% | 11µM* | 63% | ?
CCCCCCCCCn1c2c(c(=N)c3c1CCC3)CCCC2 | ? | nt | 10µM* | 3.2µM* | ? | 6%
Cc1ccccc1OCC(=O)N/N=C/c1cccc2cccnc12 | ? | 11 | -13% | -3% | -25% | nt
O=C(Nc1ccc2oc(-c3ccccc3)nc2c1)c1ccccc1F | -12% | -89* | 40% | ? | -15% | -2%
Cc1c(C)n(Cc2ccccc2)c2ccc(C(=O)N3CCN(c4ccc(F)cc4)CC3)cc12 | -14% | 0 | 4% | nt | -9% | nt
O=C(Nc1cn(-c2ccccc2)nc1-c1ccc(F)cc1)c1ccccc1 | -22% | -61* | 7% | -19% | -5% | 3%
CCn1c2ccccc2c2cc(NC(C)=O)ccc21 | ? | 69 | -14% | ? | nt | -14%
CC(C)Oc1ccc(-c2nc3c(C#N)c[nH]n3c2NC2CCCCC2)cc1 | ? | 12 | -4% | nt | ? | nt
COc1cc(-c2cc(OC)c3c(C)oc(C)c3c(=O)c2)ccc1OC(=O)c1ccc(C)cc1 | 8% | 12 | ? | nt | -4% | nt
CCC(=O)NC(c1cc(Cl)c2cccnc2c1O)C(C)C (stereo not given) | nt | -96* | -25% | nt | nt | nt
C[C@H]1[C@@H](NS(=O)(=O)c2ccc(Br)cc2)CC[C@@]23CCCN2C(=O)CCC[C@@H]13 | nt | 4 | nt | nt | nt | nt
Cc1nnsc1S(=O)c1ccc(F)cc1 (stereo not given) | nt | -69* | ? | -1% | nt | 15%
CCOC(=O)c1ccc(N2C(=O)c3n[nH]c(-c4ccco4)c3C2c2cccc(OC)c2)cc1 (stereo not given) | -20% | -10 | ? | nt | -27% | nt
COc1ccc2nccnc2c1[N+](=O)[O-] | -14% | -21 | 7% | 11% | i | 4%
CCCCCCCCCCCCCCCC(=O)OCC1OC(n2ccc(N)nc2=O)C(O)C1O (stereo not given) | ? | -36 | -2% | ? | ? | nt
CC(C)(C)OC(=O)N(CCc1ccccc1)Cc1ccccc1OCc1ccc(NC(=O)C2CCC2)cc1 | 8% | ? | -19% | 0.56µM* | ? | nt
COc1cc(NC(=O)[C@@H](NC(=O)c2ccco2)C(C)C)c(OC)cc1NC(=O)c1ccccc1 | 0% | -37 | -6% | 7.9µM* | -6% | -4%
COc1cccc(Cn2cccc(NC(=O)NCc3ccccc3)c2=O)c1 | -5% | 16 | -15% | ? | -10% | 7%
Cc1ccc(S(=O)(=O)N2CCOCC2)cc1NC(=O)c1cc2c(s1)CCC2 | nt | 13 | -21% | -26% | nt | 2%
COc1ccc(CNC(=O)OCCN2CCN(S(=O)(=O)c3ccc(C)cc3)CCC2=O)cc1 | -23% | -65* | 0% | -2% | i | -4%
